Measured values as given in the supplement of paper PMC8047044.

test system: Neuro-2a; assay: neurite formation score, plate-normalized to DMSO control mean 5.04 (score (0-8 scale)); higher = more or longer neurites; details: 1 µM
Procedure: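 Neuro-2a mouse neuroblastoma cells in PLL-coated 96-well plates were pre-treated for 1 h in DMEM(+) with each kinase inhibitor at 1 µM, then switched to serum-free DMEM(-) with inhibitor to induce neurite outgrowth and fixed about 2-3 h later. Three blinded observers scored neurite formation from 0 (no neurites) to 8 (long neurites on almost all cells).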

SMILES	neurite formation score
COc1cc([C@@H]2c3cc4c(cc3[C@H](O)[C@H]3COC(=O)[C@@H]23)OCO4)cc(OC)c1OC	4.24
O=c1[nH]c2ccc(Cl)cc2c(N[C@@H]2CN3CCC2CC3)c1-c1nc2ccccc2[nH]1	5.96
CCN1CCN(C(=O)Cc2ccc(Nc3ncc(F)c(Nc4ccc(C(=O)Nc5ccccc5Cl)cc4)n3)cc2)CC1 [Aurora A Inhibitor I]	3.69
N#CC(C#N)=Cc1ccc(O)c(O)c1	4.91
O=c1[nH]c2ccccc2n1C1CCN(Cc2ccc(-c3[nH]c4cc5ncnc5cc4nc3-c3ccccc3)cc2)CC1 [AKT inhibitor VIII]	4.91
COc1ccc2c(c[n+](C)c3c4cc5c(cc4ccc23)OCO5)c1OC [Chelerythrine Chloride]	4.57
COc1ccc(N(C(=O)Oc2c(C)cccc2C)c2ccnc(Nc3ccc(N4CCN(C)CC4)cc3)n2)c(OC)c1	3.88
CC(C)(C)c1cc(C=C(C#N)C#N)cc(Br)c1O	4.24
CC(C)(C)c1cc(C=C(C#N)C#N)cc(C(C)(C)C)c1O [Tyrphostin 9]	4.96
Cc1ccccc1-n1c(Cn2cnc3c(N)ncnc32)nc2cccc(C)c2c1=O	5.21
Cn1cc(C2=C(c3cn(C4CCN(Cc5ccccn5)CC4)c4ccccc34)C(=O)NC2=O)c2ccccc21	3.91
COC[C@H]1OC(=O)c2coc3c2[C@@]1(C)C1=C(C3=O)[C@@H]2CCC(=O)[C@@]2(C)C[C@H]1OC(C)=O [Wortmannin]	4.63
